Experimental data taken from PubChem BioAssay AID1159580 (chemical genetic matrix, 2015).
Where “and” joins values, the source holds several entries; their conditions need not be identical. Equal entries are not always repeated. The campaign covered roughly 5,500 compounds. About 2,000 (36%) were called active. Roughly 18% stayed inconclusive and do not appear here. No stated cut-off is given here; in the data, active means normalized growth mostly below about 0.91 (no sharp cut-off); inconclusive means no clear call, values can overlap the other calls; inactive means mostly above about 0.92. This is one part of the list. The source holds several records for some structures; these can differ, active in one and inactive in another.

Experiment: chemical genetic growth profiling, strain panel (AID 1159580);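 further: tested at 20 µM; growth read once vehicle control cultures reached saturation at 30 °C; 1 = growth at the plate median or of vehicle wells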
Conditions: growth OD

Structure (SMILES): NCC(O)c1ccc(O)cc1 (stereo not given)
- normalized growth (S. cerevisiae deletion strains, locus YKL009W, strain mrt4, stronger effect = lower value): 1.01 (inactive)
- normalized growth (S. cerevisiae deletion strains, locus YKL068W, stronger effect = lower value): 0.984 (inactive)
- normalized growth (S. cerevisiae deletion strains, locus YKL085W, strain MDH1 (second series), stronger effect = lower value): 0.989 (inactive)
- normalized growth (S. cerevisiae deletion strains, locus YKL085W, strain MDH1, stronger effect = lower value): 0.989 (inactive)
- normalized growth (S. cerevisiae deletion strains, locus YKL160W, strain elf1, stronger effect = lower value): 0.998 (inactive)
- normalized growth (S. cerevisiae deletion strains, locus YKL190W, strain CNB1, stronger effect = lower value): 1 (inactive)
- normalized growth (S. cerevisiae deletion strains, locus YKR001C, strain vps1, stronger effect = lower value): 0.967 (inactive)
- normalized growth (S. cerevisiae deletion strains, locus YKR026C, strain gcn3, stronger effect = lower value): 0.998 (inactive)
- normalized growth (S. cerevisiae deletion strains, locus YKR091W, strain srl3, stronger effect = lower value): 0.999 (inactive)
- normalized growth (S. cerevisiae deletion strains, locus YLL001W, strain dnm1, stronger effect = lower value): 1 (inactive)
- normalized growth (S. cerevisiae deletion strains, locus YLL026W, stronger effect = lower value): 0.99 (inactive)
- normalized growth (S. cerevisiae deletion strains, locus YLL041C, strain sdh2, stronger effect = lower value): 1.01 (inactive)
- normalized growth (S. cerevisiae deletion strains, locus YLR027C, strain aat2, stronger effect = lower value): 0.993 (inactive)
- normalized growth (S. cerevisiae deletion strains, locus YLR039C, strain RIC1, stronger effect = lower value): 1.02 (inactive)
- normalized growth (S. cerevisiae deletion strains, locus YLR058C, strain SHM2, stronger effect = lower value): 0.995 (inactive)
- normalized growth (S. cerevisiae deletion strains, locus YLR102C, strain apc9, stronger effect = lower value): 0.972 (inactive)
- normalized growth (S. cerevisiae deletion strains, locus YLR113W, strain HOG1, stronger effect = lower value): 1.02 (inactive)
- normalized growth (S. cerevisiae deletion strains, locus YLR221C, strain rsa3, stronger effect = lower value): 1 (inactive)
- normalized growth (S. cerevisiae deletion strains, locus YLR258W, strain gsy2, stronger effect = lower value): 1.01 (inactive)
- normalized growth (S. cerevisiae deletion strains, locus YLR262C, strain YPT6 (second series), stronger effect = lower value): 0.983 (inactive)
- normalized growth (S. cerevisiae deletion strains, locus YLR262C, strain YPT6, stronger effect = lower value): 1.06 (inactive)
- normalized growth (S. cerevisiae deletion strains, locus YLR268W, strain sec22, stronger effect = lower value): 0.922 (inactive)
- normalized growth (S. cerevisiae deletion strains, locus YLR320W, strain mms22, stronger effect = lower value): 1.04 (inactive)
- normalized growth (S. cerevisiae deletion strains, locus YLR330W, strain CHS5, stronger effect = lower value): 0.996 (inactive)
- normalized growth (S. cerevisiae deletion strains, locus YLR342W, strain FKS1 (second series), stronger effect = lower value): 1.03 (inactive)
- normalized growth (S. cerevisiae deletion strains, locus YLR342W, strain FKS1, stronger effect = lower value): 0.981 (inactive)
- normalized growth (S. cerevisiae deletion strains, locus YLR357W, strain rsc2, stronger effect = lower value): 0.973 (inactive)
- normalized growth (S. cerevisiae deletion strains, locus YLR370C, strain arc18, stronger effect = lower value): 1.01 (inactive)
- normalized growth (S. cerevisiae deletion strains, locus YLR371W, strain rom2, stronger effect = lower value): 0.981 (inactive)
- normalized growth (S. cerevisiae deletion strains, locus YLR384C, strain iki3, stronger effect = lower value): 1 (inactive)
- normalized growth (S. cerevisiae deletion strains, locus YLR418C, strain cdc73, stronger effect = lower value): 0.967 (inactive)
- normalized growth (S. cerevisiae deletion strains, locus YML016C, strain PPZ1, stronger effect = lower value): 0.998 (inactive)
- normalized growth (S. cerevisiae deletion strains, locus YML032C, strain rad52, stronger effect = lower value): 0.962 (inactive)
- normalized growth (S. cerevisiae deletion strains, locus YML120C, strain ndi1, stronger effect = lower value): 1.01 (inactive)
- normalized growth (S. cerevisiae deletion strains, locus YML124C, strain tub3, stronger effect = lower value): 0.99 (inactive)
- normalized growth (S. cerevisiae deletion strains, locus YMR058W, strain fet3, stronger effect = lower value): 1.02 (inactive)
- normalized growth (S. cerevisiae deletion strains, locus YMR078C, strain ctf18, stronger effect = lower value): 0.968 (inactive)
- normalized growth (S. cerevisiae deletion strains, locus YMR125W, strain sto1, stronger effect = lower value): 0.993 (inactive)
- normalized growth (S. cerevisiae deletion strains, locus YMR129W, stronger effect = lower value): 1.01 (inactive)
- normalized growth (S. cerevisiae deletion strains, locus YMR205C, strain PFK2, stronger effect = lower value): 0.994 (inactive)
- normalized growth (S. cerevisiae deletion strains, locus YMR223W, strain ubp8, stronger effect = lower value): 0.997 (inactive)
- normalized growth (S. cerevisiae deletion strains, locus YMR231W, strain pep5, stronger effect = lower value): 0.995 (inactive)
- normalized growth (S. cerevisiae deletion strains, locus YMR263W, strain SAP30, stronger effect = lower value): 0.727 (active) and 1 (inactive)
- normalized growth (S. cerevisiae deletion strains, locus YMR307W, strain GAS1, stronger effect = lower value): 0.985 (inactive)
- normalized growth (S. cerevisiae deletion strains, locus YNL067W, strain RPL9B, stronger effect = lower value): 0.991 (inactive)
- normalized growth (S. cerevisiae deletion strains, locus YNL071W, strain lat1, stronger effect = lower value): 1.01 (inactive)
- normalized growth (S. cerevisiae deletion strains, locus YNL128W, strain TEP1, stronger effect = lower value): 0.993 (inactive)
- normalized growth (S. cerevisiae deletion strains, locus YNL153C, strain GIM3, stronger effect = lower value): 0.991 (inactive) and 1.02 (inactive)
- normalized growth (S. cerevisiae deletion strains, locus YNL175C, strain NOP13, stronger effect = lower value): 1.01 (inactive)
- normalized growth (S. cerevisiae deletion strains, locus YNL183C, strain NPR1, stronger effect = lower value): 0.918 (inactive)
- normalized growth (S. cerevisiae deletion strains, locus YNL197C, strain WHI3, stronger effect = lower value): 1.04 (inactive)
- normalized growth (S. cerevisiae deletion strains, locus YNL209W, strain ssb2, stronger effect = lower value): 1.02 (inactive)
- normalized growth (S. cerevisiae deletion strains, locus YNL224C, strain SQS1, stronger effect = lower value): 1.01 (inactive)
- normalized growth (S. cerevisiae deletion strains, locus YNL233W, strain BNI4, stronger effect = lower value): 0.977 (inactive)
- normalized growth (S. cerevisiae deletion strains, locus YNL248C, strain rpa49, stronger effect = lower value): 1.02 (inactive)
- normalized growth (S. cerevisiae deletion strains, locus YNL250W, strain rad50, stronger effect = lower value): 0.976 (inactive)
- normalized growth (S. cerevisiae deletion strains, locus YNL271C, strain bni1, stronger effect = lower value): 0.967 (inactive)
- normalized growth (S. cerevisiae deletion strains, locus YNL298W, strain CLA4, stronger effect = lower value): 0.966 (inactive)
- normalized growth (S. cerevisiae deletion strains, locus YNL307C, strain MCK1, stronger effect = lower value): 0.985 (inactive)
- normalized growth (S. cerevisiae deletion strains, locus YNL322C, strain KRE1 (second series), stronger effect = lower value): 1 (inactive)
- normalized growth (S. cerevisiae deletion strains, locus YNL322C, strain KRE1, stronger effect = lower value): 0.999 (inactive) and 1.02 (inactive)
- normalized growth (S. cerevisiae deletion strains, locus YNR049C, strain mso1, stronger effect = lower value): 1 (inactive)
- normalized growth (S. cerevisiae deletion strains, locus YNR052C, strain pop2, stronger effect = lower value): 0.982 (inactive)
- normalized growth (S. cerevisiae deletion strains, locus YOL006C, strain TOP1, stronger effect = lower value): 0.943 (inactive)
- normalized growth (S. cerevisiae deletion strains, locus YOL012C, strain htz1): 2.07 [resistant] (active)
- normalized growth (S. cerevisiae deletion strains, locus YOL147C, strain pex11, stronger effect = lower value): 0.976 (inactive)
- normalized growth (S. cerevisiae deletion strains, locus YOR001W, strain rrp6, stronger effect = lower value): 0.989 (inactive)
- normalized growth (S. cerevisiae deletion strains, locus YOR061W, strain CKA2, stronger effect = lower value): 0.991 (inactive)
- normalized growth (S. cerevisiae deletion strains, locus YOR069W, strain VPS5, stronger effect = lower value): 0.995 (inactive)
- normalized growth (S. cerevisiae deletion strains, locus YOR070C, strain gyp1, stronger effect = lower value): 1 (inactive)
- normalized growth (S. cerevisiae deletion strains, locus YOR080W, strain dia2, stronger effect = lower value): 0.985 (inactive)
- normalized growth (S. cerevisiae deletion strains, locus YOR083W, strain WHI5 (second series), stronger effect = lower value): 1.01 (inactive)
- normalized growth (S. cerevisiae deletion strains, locus YOR083W, strain WHI5, stronger effect = lower value): 0.977 (inactive)
- normalized growth (S. cerevisiae deletion strains, locus YOR106W, strain vam3, stronger effect = lower value): 1.02 (inactive)
- normalized growth (S. cerevisiae deletion strains, locus YOR136W, strain idh2, stronger effect = lower value): 0.982 (inactive)
- normalized growth (S. cerevisiae deletion strains, locus YOR144C, strain elg1, stronger effect = lower value): 0.976 (inactive)
- normalized growth (S. cerevisiae deletion strains, locus YOR184W, strain ser1, stronger effect = lower value): 0.971 (inactive)
- normalized growth (S. cerevisiae deletion strains, locus YOR231W, strain MKK1, stronger effect = lower value): 1.01 (inactive)
- normalized growth (S. cerevisiae deletion strains, locus YOR265W, strain rbl2, stronger effect = lower value): 1 (inactive)
- normalized growth (S. cerevisiae deletion strains, locus YOR270C, strain vph1, stronger effect = lower value): 1.06 (inactive)
- normalized growth (S. cerevisiae deletion strains, locus YOR290C, strain snf2, stronger effect = lower value): 1 (inactive)
- normalized growth (S. cerevisiae deletion strains, locus YOR316C, strain cot1, stronger effect = lower value): 0.974 (inactive)
- normalized growth (S. cerevisiae deletion strains, locus YPL051W, strain arl3, stronger effect = lower value): 0.995 (inactive)
- normalized growth (S. cerevisiae deletion strains, locus YPL055C, strain LGE1, stronger effect = lower value): 1.02 (inactive) and 1.01 (inactive)
- normalized growth (S. cerevisiae deletion strains, locus YPL078C, strain atp4, stronger effect = lower value): 1.01 (inactive)
- normalized growth (S. cerevisiae deletion strains, locus YPL106C, strain sse1, stronger effect = lower value): 0.971 (inactive)
- normalized growth (S. cerevisiae deletion strains, locus YPL240C, strain hsp82, stronger effect = lower value): 1 (inactive)
- normalized growth (S. cerevisiae deletion strains, locus YPL241C, strain CIN2, stronger effect = lower value): 1 (inactive) and 1.01 (inactive)
- normalized growth (S. cerevisiae deletion strains, locus YPL256C, strain CLN2, stronger effect = lower value): 0.97 (inactive)
- normalized growth (S. cerevisiae deletion strains, locus YPR119W, strain clb2, stronger effect = lower value): 0.968 (inactive)
- normalized growth (S. cerevisiae deletion strains, locus YPR141C, strain kar3, stronger effect = lower value): 0.976 (inactive)
- normalized growth (S. cerevisiae deletion strains, locus YPR163C, strain tif3, stronger effect = lower value): 0.971 (inactive)
- normalized growth (S. cerevisiae deletion strains, locus YPR167C, strain met16, stronger effect = lower value): 0.974 (inactive)
- normalized growth (S. cerevisiae deletion strains, strain wtn01, stronger effect = lower value): 0.969 (inactive)
- normalized growth (S. cerevisiae strains, strain wild type, stronger effect = lower value): 1 (inactive)
